Assay [1] is described as follows: ATG_AP_1_CIS: Attagene CIS-FACTORIAL HepG2 Assay for human Activator Protein 1 (AP-1) (AID 2282931; active = hit-call score of the fitted dose curve at least 0.9, where 1 is the maximum; inactive = score below 0.9). The conditions noted are these: HepG2 Attagene cis-factorial AP-1 reporter mRNA; actives raise or lower the signal. An outline of the steps: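 Transient MRTU transfection of HepG2 → 24 h chemical treatment → RNA isolation, RT-PCR, 6-FAM labelling, HpaI digest → capillary electrophoresis. Fit: bidirectional, DMSO negative control.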

Assay [2] is described as follows: ATG_M_61_CIS: Attagene CIS-FACTORIAL HepG2 Assay for M61 Transcription Factor (Internal Marker) (AID 2282937; active = hit-call score of the fitted dose curve at least 0.9, where 1 is the maximum; inactive = score below 0.9). The conditions noted are these: HepG2 Attagene CIS-FACTORIAL M61 internal marker reporter; actives raise or lower the signal. A digest of the protocol:
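Human liver HepG2, transient MRTU transfection (cis promoter elements), 24 h compound. Total RNA → oligo(dT) RT → PCR → FAM label → HpaI → CE. Internal background marker; bidirectional fitting, DMSO = baseline.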

Assay [3] in a line: ATG_ISRE_CIS: Attagene CIS-FACTORIAL HepG2 Assay for human Interferon Regulatory Factor 1 (IRF1) binding to an Interferon-Stimulated Response Element (ISRE) (AID 2282948; active = hit-call score of the fitted dose curve at least 0.9, where 1 is the maximum; inactive = score below 0.9). As to conditions: HepG2 ISRE cis-reporter (Attagene), mRNA transcription readout; actives raise or lower the signal. A digest of the protocol: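 Transfected HepG2 (multiple reporter transcription units, cis elements) dosed 24 h. RNA → oligo(dT) RT → PCR → 6-FAM primer extension → HpaI → CE. DMSO = negative control/baseline.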

The nature of assay [4]: ATG_PBREM_CIS: Attagene CIS-FACTORIAL HepG2 Assay for human Phenobarbital-responsive Enhancer Module (PBREM) (AID 2282955; active = hit-call score of the fitted dose curve at least 0.9, where 1 is the maximum; inactive = score below 0.9). The conditions noted are these: HepG2 PBREM cis-reporter, Attagene multiplexed transcription; actives raise or lower the signal. A digest of the protocol:
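Endogenous transcription factors in human liver HepG2 cells drive a PBREM cis-element reporter, whose transcript level after 24 h treatment is quantified by RT-PCR with capillary electrophoresis; activity fitted in both directions against DMSO.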

For assay [5], the target named is Oxysterols receptor LXR-beta (Homo sapiens) (UniProt P55055). Put plainly: ATG_LXRb_TRANS: Attagene TRANS-FACTORIAL HepG2 Assay for human Liver X Receptor beta (LXRb) (AID 2282981). As to conditions: HepG2 Attagene TRANS GAL4-LXRb reporter, mRNA. An outline of the steps: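 Cells: HepG2, transiently transfected with GAL4-UAS reporter units plus LXRb-Gal4 fusion. Treatment: 24 h. Detection: reporter mRNA by RT-PCR, 6-FAM labelling, HpaI digestion, capillary electrophoresis.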
Chain of Oxysterols receptor LXR-beta (Homo sapiens) (P55055 whole entry, looked up, the tested form may be a part): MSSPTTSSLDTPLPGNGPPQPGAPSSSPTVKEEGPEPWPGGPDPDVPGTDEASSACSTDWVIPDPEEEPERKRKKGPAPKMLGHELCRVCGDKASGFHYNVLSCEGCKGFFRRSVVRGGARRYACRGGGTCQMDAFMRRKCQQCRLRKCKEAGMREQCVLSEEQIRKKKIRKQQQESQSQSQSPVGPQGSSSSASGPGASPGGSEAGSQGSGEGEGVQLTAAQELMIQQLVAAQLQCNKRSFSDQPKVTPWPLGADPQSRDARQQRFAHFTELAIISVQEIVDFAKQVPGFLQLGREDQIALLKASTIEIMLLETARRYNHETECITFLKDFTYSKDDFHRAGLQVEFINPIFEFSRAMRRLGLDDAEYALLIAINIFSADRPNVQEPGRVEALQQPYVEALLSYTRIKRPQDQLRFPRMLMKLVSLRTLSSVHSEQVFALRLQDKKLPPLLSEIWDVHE

The nature of assay [6]: ATG_M_06_TRANS: Attagene TRANS-FACTORIAL HepG2 Assay for M06 Transcription Factor (Internal Marker) (AID 2282983). As to conditions: HepG2 Attagene TRANS M06 internal marker reporter. An outline of the steps:
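HepG2 cells transiently transfected with multiplexed GAL4-UAS reporter transcription units; after 24 h compound exposure, reporter mRNA measured by RT-PCR, FAM-labelled primer extension, HpaI digestion and capillary electrophoresis. Gain-of-signal fitted versus DMSO baseline; background control readout.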

Assay [7] in a line: ATG_NF_kB_CIS: Attagene CIS-FACTORIAL HepG2 Assay for human Nuclear Factor Kappa B (NF-kB) (AID 2282991; active = hit-call score of the fitted dose curve at least 0.9, where 1 is the maximum; inactive = score below 0.9). As to conditions: HepG2 Attagene cis-factorial NF-kB reporter mRNA; actives raise or lower the signal. A digest of the protocol: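 Transient MRTU transfection of human HepG2 liver cells → 24 h chemical exposure → total RNA, oligo(dT) RT → PCR, 6-FAM primer extension, HpaI digest 2 h 37 C → CE fragment analysis. Bidirectional fitting, DMSO negative control.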

Assay [8] concerns the target human Peroxisome Proliferator-activated Receptor alpha (PPARa), PPARA (gene 5465) (UniProt Q07869). Put plainly: ATG_PPARa_TRANS: Attagene TRANS-FACTORIAL HepG2 Assay for human Peroxisome Proliferator-activated Receptor alpha (PPARa) (AID 2283001).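 For AC50: potency for gain of reporter signal over DMSO so agonist or activator.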 A digest of the protocol:
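Reporter transcripts from GAL4-UAS units in transfected HepG2 were quantified 24 h after dosing. Detection used reverse transcription, PCR, fluorescent primer extension and capillary electrophoresis, with DMSO as baseline.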

Assay [9] addresses Retinoic acid receptor RXR-alpha (Homo sapiens) (UniProt P19793). Put plainly: ATG_RXRa_TRANS: Attagene TRANS-FACTORIAL HepG2 Assay for human Retinoid X Receptor alpha (RXRa) (AID 2283012). A digest of the protocol: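 Cells (HepG2) carried transiently transfected GAL4-responsive reporter units. Following a 24 h chemical incubation, reporter mRNA induction was read via RT-PCR fragment analysis; DMSO served as negative control and baseline.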

A short description of assay [10]: TOX21_p53_BLA_p2_viability: Viability Assessment in the Tox21 HCT-116 p53 Agonism Beta-lactamase Assay, Phase 2 (AID 2283591).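 Note: compound exposure lasted 16 h at 37 °C; actives lower the ATP signal meaning cytotoxicity.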 An outline of the steps:
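Cytotoxicity readout: CellTiter-Glo ATP luminescence, 30 min at room temperature, after the beta-lactamase read. Cells were HCT116 exposed 16 h at 37C to compounds pin-transferred at 217-fold dilution from DMSO stocks.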

In assay [11] the target is Cellular tumor antigen p53 (Homo sapiens) (UniProt P04637). Put plainly: TOX21_p53_BLA_p3_ratio: Tox21 HCT-116 p53 Agonism Beta-lactamase Assay, Ratio, Phase 3 (AID 2283596). An outline of the steps: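 HCT116 p53-bla cells (4000/well) given compound in DMSO (217-fold dilution) after 5 h, incubated 16 h at 37C. CCF4-AM substrate 2 h at room temperature; 460/530 nm emission ratio, gain fitted against DMSO.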
Chain of Cellular tumor antigen p53 (Homo sapiens) (P04637 whole entry, looked up): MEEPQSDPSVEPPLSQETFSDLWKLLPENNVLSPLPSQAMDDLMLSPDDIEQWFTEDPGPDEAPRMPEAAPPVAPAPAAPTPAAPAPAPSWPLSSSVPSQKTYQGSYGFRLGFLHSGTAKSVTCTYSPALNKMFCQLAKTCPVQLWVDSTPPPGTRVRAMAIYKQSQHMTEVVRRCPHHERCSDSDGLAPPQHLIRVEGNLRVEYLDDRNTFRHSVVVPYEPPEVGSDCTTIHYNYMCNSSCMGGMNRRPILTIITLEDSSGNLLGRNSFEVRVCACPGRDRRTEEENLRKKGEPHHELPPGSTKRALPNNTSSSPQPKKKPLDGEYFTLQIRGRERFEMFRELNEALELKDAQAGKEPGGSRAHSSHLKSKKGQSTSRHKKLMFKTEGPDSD

Assay [12] has the same target. Put plainly: TOX21_p53_BLA_p5_ratio: Tox21 HCT-116 p53 Agonism Beta-lactamase Assay, Ratio, Phase 5 (AID 2283599). An outline of the steps: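 Beta-lactamase reporter ratio (blue 460 nm over green 530 nm, 405 nm excitation) after 2 h CCF4-AM loading, in HCT-116 cells exposed 16 h at 37 C to compounds pinned at 217-fold dilution. Increases relative to DMSO baseline scored.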

Assay [13] in a line: ATG_GRE_CIS: Attagene CIS-FACTORIAL HepG2 Assay for human Glucocorticoid Response Elements (GRE) (AID 2282947; active = hit-call score of the fitted dose curve at least 0.9, where 1 is the maximum; inactive = score below 0.9). As to conditions: HepG2 GRE cis-reporter, Attagene multiplex mRNA; actives raise or lower the signal. A digest of the protocol:
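Assay uses human hepatoma HepG2 cells transfected with cis-promoter reporter units, exposed 24 h. mRNA from reporters detected by RT-PCR plus capillary electrophoresis; DMSO serves as negative control and baseline.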

For assay [14], the target named is Hypoxia-inducible factor 1-alpha (Homo sapiens) (UniProt Q16665). Put plainly: ATG_HIF1a_CIS: Attagene CIS-FACTORIAL HepG2 Assay for human Hypoxia Inducible Factor 1 (HIF1A) (AID 2282951; active = hit-call score of the fitted dose curve at least 0.9, where 1 is the maximum; inactive = score below 0.9). The conditions noted are these: HepG2 Attagene cis-factorial HIF1a reporter transcription; actives raise or lower the signal. An outline of the steps:
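Transient MRTU transfection of human HepG2 liver cells, 24 h compound treatment, then total RNA isolation, oligo(dT) reverse transcription, PCR amplification, fluorescent labelling and capillary electrophoresis of reporter fragments. Gain or loss relative to DMSO.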

Assay [15] addresses human Retinoid X Receptor beta (RXRb), RXRB (gene 6257) (UniProt P28702). Put plainly: ATG_RXRb_TRANS: Attagene TRANS-FACTORIAL HepG2 Assay for human Retinoid X Receptor beta (RXRb) (AID 2283013). An outline of the steps: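 Multiplexed TRANS reporter assay in HepG2; 24 h dosing; reporter mRNA by RT-PCR/CE fluorescence; gain-of-signal relative to DMSO.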
Assay [16] deals with Cellular tumor antigen p53 (Homo sapiens) (UniProt P04637). Put plainly: TOX21_p53_BLA_p4_ratio: Tox21 HCT-116 p53 Agonism Beta-lactamase Assay, Ratio, Phase 4 (AID 2283601). A digest of the protocol:
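Signal is the blue/green (460nm/530nm) ratio of cleaved versus uncleaved CCF4-AM substrate, read after 2 h substrate loading. Cells were HCT116 carrying the p53-responsive beta-lactamase reporter, dosed 16 h at 37C, 5% CO2; CellTiter-Glo measured in parallel.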

A short description of assay [17]: ATG_M_32_CIS: Attagene CIS-FACTORIAL HepG2 Assay for M32 Transcription Factor (Internal Marker) (AID 2282949; active = hit-call score of the fitted dose curve at least 0.9, where 1 is the maximum; inactive = score below 0.9;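 note: background control marker of the multiplexed CIS panel rather than a real target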). As to conditions: HepG2 Attagene cis-factorial M32 reporter, mRNA; actives raise or lower the signal. A digest of the protocol: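 Following 24 h chemical exposure of HepG2 cells transiently expressing cis-promoter reporter constructs, reporter transcript levels were determined by RT-PCR with fluorescent labelling and capillary electrophoresis, then fitted bidirectionally against DMSO.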

The target in assay [18] is Signal transducer and activator of transcription 3 (Homo sapiens) (UniProt P40763). Put plainly: ATG_STAT3_CIS: Attagene CIS-FACTORIAL HepG2 Assay for human Signal Transducer and Activator of Transcription 3 (STAT3) (AID 2282963; active = hit-call score of the fitted dose curve at least 0.9, where 1 is the maximum; inactive = score below 0.9). The conditions noted are these: HepG2, Attagene cis-factorial STAT3 reporter transcription; actives raise or lower the signal. A digest of the protocol:
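After a 24 h compound incubation, total RNA from MRTU-transfected HepG2 cells was converted to cDNA and reporter sequences PCR-amplified, labelled and profiled by capillary electrophoresis. Gain and loss of signal were referenced to DMSO.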

Assay [19] can be described thus: ATG_TA_CIS: Attagene CIS-FACTORIAL HepG2 Assay for human TA Basal Promoter (AID 2282964; active = hit-call score of the fitted dose curve at least 0.9, where 1 is the maximum; inactive = score below 0.9). The conditions noted are these: HepG2 Attagene CIS-factorial TA basal promoter reporter; actives raise or lower the signal. A digest of the protocol:
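Background internal-marker endpoint from a 52-component HepG2 cis-reporter panel. Cells treated 24 h; reporter transcripts quantified via RT-PCR and CE fluorescence against DMSO baseline.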

Assay [20] concerns the target human Peroxisome Proliferator-activated Receptor delta (PPARd), PPARD (gene 5467) (UniProt Q03181). Put plainly: ATG_PPARd_TRANS: Attagene TRANS-FACTORIAL HepG2 Assay for human Peroxisome Proliferator-activated Receptor delta (PPARd) (AID 2283002). An outline of the steps:
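Cell-based TRANS reporter: HepG2, transient MRTU transfection, 24 h exposure. Readout = reporter mRNA (RT-PCR/CE, 6-FAM). Gain-of-signal fit vs DMSO control.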

Inconclusive results are not listed. Where a structure was tested more than once in an assay, its records may differ in their call. The source made the active and inactive calls. Rule for the calls, unless noted: active = hit-call score of the fitted dose curve at least 0.9, where 1 is the maximum; inconclusive = response in the unintended direction; inactive = score below 0.9.

Chain of human Retinoid X Receptor beta (RXRb), RXRB (gene 6257) (P28702 whole entry, looked up): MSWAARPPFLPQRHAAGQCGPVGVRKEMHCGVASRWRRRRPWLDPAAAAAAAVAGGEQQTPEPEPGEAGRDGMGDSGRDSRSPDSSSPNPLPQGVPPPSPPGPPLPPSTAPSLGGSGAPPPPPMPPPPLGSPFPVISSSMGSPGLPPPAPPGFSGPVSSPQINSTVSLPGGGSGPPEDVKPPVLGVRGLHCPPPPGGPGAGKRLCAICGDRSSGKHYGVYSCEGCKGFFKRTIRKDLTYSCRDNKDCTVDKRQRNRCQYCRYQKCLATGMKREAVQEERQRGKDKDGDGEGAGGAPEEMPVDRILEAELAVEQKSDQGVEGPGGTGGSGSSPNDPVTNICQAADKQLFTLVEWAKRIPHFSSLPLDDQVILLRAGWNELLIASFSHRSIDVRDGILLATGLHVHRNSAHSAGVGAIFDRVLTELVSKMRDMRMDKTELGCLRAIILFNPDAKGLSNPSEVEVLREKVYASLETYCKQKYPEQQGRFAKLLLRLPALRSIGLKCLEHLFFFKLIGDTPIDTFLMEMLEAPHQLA
Chain of human Peroxisome Proliferator-activated Receptor delta (PPARd), PPARD (gene 5467) (Q03181 whole entry, looked up): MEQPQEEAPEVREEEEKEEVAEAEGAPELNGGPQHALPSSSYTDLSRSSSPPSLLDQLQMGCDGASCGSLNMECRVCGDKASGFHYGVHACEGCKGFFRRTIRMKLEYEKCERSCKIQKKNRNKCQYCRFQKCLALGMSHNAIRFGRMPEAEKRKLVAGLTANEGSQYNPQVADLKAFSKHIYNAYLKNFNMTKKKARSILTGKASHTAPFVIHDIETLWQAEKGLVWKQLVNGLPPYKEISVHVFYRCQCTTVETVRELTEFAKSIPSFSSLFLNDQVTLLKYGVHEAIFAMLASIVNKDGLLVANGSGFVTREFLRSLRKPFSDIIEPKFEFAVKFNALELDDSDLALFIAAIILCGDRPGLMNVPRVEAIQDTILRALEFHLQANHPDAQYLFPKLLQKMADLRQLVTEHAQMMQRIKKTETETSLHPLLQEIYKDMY
Chain of Retinoic acid receptor RXR-alpha (Homo sapiens) (P19793 whole entry, looked up, the tested form may be a part): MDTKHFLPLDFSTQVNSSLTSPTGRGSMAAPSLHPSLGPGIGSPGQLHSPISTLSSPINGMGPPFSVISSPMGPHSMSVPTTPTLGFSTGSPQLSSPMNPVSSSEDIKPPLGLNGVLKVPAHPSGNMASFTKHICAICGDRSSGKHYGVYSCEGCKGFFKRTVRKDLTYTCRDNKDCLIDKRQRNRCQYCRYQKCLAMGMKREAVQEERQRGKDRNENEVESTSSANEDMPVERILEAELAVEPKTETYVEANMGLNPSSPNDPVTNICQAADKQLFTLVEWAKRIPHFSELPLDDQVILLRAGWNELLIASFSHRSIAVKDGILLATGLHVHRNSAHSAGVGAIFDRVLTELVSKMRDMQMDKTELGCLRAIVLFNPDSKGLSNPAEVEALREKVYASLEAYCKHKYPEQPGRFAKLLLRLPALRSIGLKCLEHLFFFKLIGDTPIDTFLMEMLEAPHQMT
Chain of human Peroxisome Proliferator-activated Receptor alpha (PPARa), PPARA (gene 5465) (Q07869 whole entry, looked up, the tested form may be a part): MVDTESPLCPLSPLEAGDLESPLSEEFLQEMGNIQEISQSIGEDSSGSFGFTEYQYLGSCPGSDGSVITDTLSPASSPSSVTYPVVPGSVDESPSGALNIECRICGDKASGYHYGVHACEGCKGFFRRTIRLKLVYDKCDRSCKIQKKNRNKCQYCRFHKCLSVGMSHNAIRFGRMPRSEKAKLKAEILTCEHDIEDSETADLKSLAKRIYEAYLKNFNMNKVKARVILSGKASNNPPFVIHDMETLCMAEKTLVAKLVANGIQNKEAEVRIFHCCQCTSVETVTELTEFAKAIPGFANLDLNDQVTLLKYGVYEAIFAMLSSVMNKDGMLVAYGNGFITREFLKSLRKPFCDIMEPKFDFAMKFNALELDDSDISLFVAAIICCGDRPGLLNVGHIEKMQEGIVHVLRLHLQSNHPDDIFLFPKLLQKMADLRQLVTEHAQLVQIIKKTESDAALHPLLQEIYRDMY
Chain of Hypoxia-inducible factor 1-alpha (Homo sapiens) (Q16665 whole entry, looked up, the tested form may be a part): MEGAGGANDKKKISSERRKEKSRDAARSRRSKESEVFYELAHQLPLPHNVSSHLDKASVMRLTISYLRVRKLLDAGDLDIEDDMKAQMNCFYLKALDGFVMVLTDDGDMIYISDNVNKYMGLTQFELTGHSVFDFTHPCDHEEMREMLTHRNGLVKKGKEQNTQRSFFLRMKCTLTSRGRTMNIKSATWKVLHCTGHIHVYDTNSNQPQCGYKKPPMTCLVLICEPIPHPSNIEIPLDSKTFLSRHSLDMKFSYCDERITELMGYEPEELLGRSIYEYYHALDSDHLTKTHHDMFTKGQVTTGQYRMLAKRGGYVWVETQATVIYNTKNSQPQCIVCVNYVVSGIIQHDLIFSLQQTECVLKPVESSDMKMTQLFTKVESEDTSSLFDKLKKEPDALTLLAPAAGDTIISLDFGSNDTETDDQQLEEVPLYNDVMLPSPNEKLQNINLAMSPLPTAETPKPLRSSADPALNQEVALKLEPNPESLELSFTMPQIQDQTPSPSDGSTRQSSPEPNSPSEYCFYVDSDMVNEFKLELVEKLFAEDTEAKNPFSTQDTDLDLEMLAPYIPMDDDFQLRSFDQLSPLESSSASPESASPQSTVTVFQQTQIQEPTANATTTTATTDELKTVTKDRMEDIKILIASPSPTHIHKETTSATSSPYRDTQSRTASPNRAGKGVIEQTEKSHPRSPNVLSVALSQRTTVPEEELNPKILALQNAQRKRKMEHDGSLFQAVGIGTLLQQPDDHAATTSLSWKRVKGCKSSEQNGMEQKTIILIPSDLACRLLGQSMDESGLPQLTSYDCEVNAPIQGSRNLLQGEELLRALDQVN
Chain of Signal transducer and activator of transcription 3 (Homo sapiens) (P40763 whole entry, looked up): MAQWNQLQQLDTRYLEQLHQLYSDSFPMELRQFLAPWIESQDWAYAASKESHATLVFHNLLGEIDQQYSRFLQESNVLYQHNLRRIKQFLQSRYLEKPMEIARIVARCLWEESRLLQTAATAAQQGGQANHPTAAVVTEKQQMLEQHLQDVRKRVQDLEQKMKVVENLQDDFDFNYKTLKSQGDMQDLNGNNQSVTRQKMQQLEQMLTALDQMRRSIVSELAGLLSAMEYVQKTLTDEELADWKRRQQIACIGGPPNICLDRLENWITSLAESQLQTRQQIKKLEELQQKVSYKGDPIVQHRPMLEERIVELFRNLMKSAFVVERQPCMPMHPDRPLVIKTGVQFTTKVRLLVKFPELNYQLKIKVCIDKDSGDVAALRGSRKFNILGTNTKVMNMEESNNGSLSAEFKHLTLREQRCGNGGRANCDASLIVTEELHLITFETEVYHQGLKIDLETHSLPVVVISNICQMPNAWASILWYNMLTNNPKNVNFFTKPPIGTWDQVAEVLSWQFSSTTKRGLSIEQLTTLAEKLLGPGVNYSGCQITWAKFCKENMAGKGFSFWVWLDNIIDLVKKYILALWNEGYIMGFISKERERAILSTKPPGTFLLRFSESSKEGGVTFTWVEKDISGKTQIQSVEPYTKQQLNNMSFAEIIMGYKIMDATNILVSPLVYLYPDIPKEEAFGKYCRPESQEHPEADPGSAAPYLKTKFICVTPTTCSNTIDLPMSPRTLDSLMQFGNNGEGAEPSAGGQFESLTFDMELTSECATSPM

For `O=C1C=CC(=O)C=C1`, the AC50 in [1] was 61.2 µM (active); in assay [11], 71.3 µM (active). In addition, the molecule was classed as inactive in [2], in assay [3], in assay [4], in [5], in assay [6] and in assay [7]. Also, the molecule was classed as inactive in assay [8], in assay [9], in assay [10], in assay [11] and in assay [12].
In the case of `C=C(Cl)CCl`, the molecule was classed as inactive in [1], in assay [2], in assay [13], in assay [14], in assay [5] and in assay [6]. For the same molecule, the result in [7], in [8], in [9], in [15], in assay [11] and in [12] was inactive. Further, the result in assay [16] was inactive.
In the case of `CCCCOP(=O)(O)OCCCC`, the result in [1], in assay [13], in assay [17], in [14], in assay [18] and in [19] was inactive. The call in assay [5], in [6], in assay [7], in [8] and in assay [20] was inactive.
For the molecule `[Cl-].[Cl-].[Cl-].[Yb+3]`, the outcome in assay [3], in assay [17], in assay [9] and in [10] was inactive.
Turning to `CCCCOC(=O)CCC(=O)OCCCC`, the call in assay [1], in [3], in [17], in assay [4], in assay [18] and in assay [19] was inactive. The result in [6], in assay [8], in assay [20], in assay [15], in [10] and in assay [12] was inactive. Also, the outcome in [16] was inactive.
As for `C=CCN(CC=C)C(=O)C(Cl)Cl`, the molecule was called inactive in [2], in assay [13], in [4], in [19], in assay [7] and in [20]. Further, the result in assay [9], in assay [10], in [11], in assay [12] and in assay [16] was inactive.
Take `CCOP(=O)(OCC)OCC`: the molecule was called inactive in assay [2], in [13], in assay [17], in [14], in [4] and in [18]. Also, the molecule was called inactive in assay [19], in assay [5], in assay [8], in assay [20], in assay [9] and in [15]. Moreover, the molecule was classed as inactive in assay [10], in [11], in assay [12] and in assay [16].
Turning to `CC1(C)C(=O)NC(=O)NC1=O`, the call in assay [1], in assay [13], in assay [3], in assay [17], in [14] and in [4] was inactive. For the same molecule, the molecule was classed as inactive in assay [7], in assay [9], in assay [15], in assay [10], in assay [11] and in assay [12].
For `CCCCCCCCCCCCCCCC[N+](C)(C)C`, the AC50 in assay [1] is 100 µM (active); in assay [13], 48.5 µM (active); in [3], 27.4 µM (active); in assay [17], 25.5 µM (active); in assay [7] it was 53.4 µM (active); in assay [8], 49.2 µM (active). The call in [2], in assay [14], in [4], in assay [19], in [6] and in [20] was inactive. In addition, the call in [9] and in assay [15] was inactive.
Consider `CCCOC(=O)c1ccccc1C(=O)OCCC`, for which the molecule was called inactive in assay [2], in assay [3], in assay [14], in [18], in assay [19] and in assay [5]. In addition, the call in assay [7], in [8], in assay [20], in [10], in [12] and in [16] was inactive. The AC50 in [15] is 76.1 µM (active).

The record behind these values is PubChem BioAssay (EPA / NIEHS).
